Assay results: publication PMC5540273 (PLoS ONE, 2017)

Key:
Settings in all cases: concentration: 1 μM, replicates: in singlicate; n = 1
[1] = system: T1, JNK2
T1 construct: gene MAPK9

[2] = system: T2, JNK3
T2 construct: gene MAPK10

[3] = system: KIT-autoinhibited
[4] = system: KIT
[5] = system: LATS1
[6] = system: LATS2
[7] = system: LCK
[8] = system: LIMK1
[9] = system: LIMK2
[10] = system: T3, LKB1
T3 construct: gene STK11

[11] = system: T4, LOK
T4 construct: gene STK10

[12] = system: LRRK2
[13] = system: LTK
[14] = system: LYN
[15] = system: T5, LZK
T5 construct: gene MAP3K13

[16] = system: MAK
[17] = system: MAP3K15
[18] = system: MAP3K1
[19] = system: MAP3K2
[20] = system: MAP3K3
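Note: KINOMEscan kinase panel screen.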

| SMILES | %Inh [1] | %Inh [2] | %Inh [3] | %Inh [4] | %Inh [5] | %Inh [6] | %Inh [7] | %Inh [8] | %Inh [9] | %Inh [10] | %Inh [11] | %Inh [12] | %Inh [13] | %Inh [14] | %Inh [15] | %Inh [16] | %Inh [17] | %Inh [18] | %Inh [19] | %Inh [20] |
| --- | --- | --- | --- | --- | --- | --- | --- | --- | --- | --- | --- | --- | --- | --- | --- | --- | --- | --- | --- | --- |
| O=C(NCc1cccs1)c1cc(C(=O)c2c(Cl)cccc2Cl)c[nH]1 [GW823670] | 0% | 0% | 4% | 0% | 0% | 0% | 0% | 6% | 0% | 49% | 21% | 0% | 11% | 1% | 0% | 0% | 0% | 0% | 0% | 0% |
| CCC(=O)c1c(-c2ccccc2)c2cc(Cl)ccc2c(=O)n1Cc1ccc(C(=O)O)cc1 | 93.4% | 94.6% | 0% | 39% | 2% | 0% | 0% | 2% | 0% | 1% | 0% | 0% | 0% | 0% | 0% | 4% | 0% | 0% | 0% | 0% |
| Nc1n[nH]c2nnc(-c3ccccc3)c(-c3ccccc3)c12 [GW554060] | 23% | 15% | 0% | 18% | 0% | 4% | 14% | 6% | 11% | 0% | 0% | 41% | 0% | 100% | 3% | 26% | 0% | 25% | 3% | 0% |
| COc1cc2ncn(-c3cc(OCCCc4ccccc4)c(C(N)=O)s3)c2cc1OC [GSK205189] | 21% | 12% | 0% | 13% | 0% | 15% | 16% | 0% | 0% | 0% | 40% | 5% | 0% | 0% | 0% | 4% | 0% | 22% | 0% | 0% |
| CCC(=O)c1c(-c2ccccc2)c2cc(Cl)ccc2c(=O)n1Cc1cc(S(C)(=O)=O)n(CC(F)F)n1 | 99.4% | 99.4% | 0% | 5% | 0% | 0% | 0% | 0% | 0% | 0% | 0% | 0% | 0% | 0% | 0% | 14% | 2% | 0% | 0% | 0% |
| COC(=O)c1c(-c2ccccc2)c2cc(Br)ccc2c(=O)n1Cc1ccc(NC(=O)CCC(=O)O)cc1 | 99.1% | 99.3% | 1% | 38% | 27% | 17% | 0% | 0% | 0% | 6% | 20% | 4% | 3% | 8% | 4% | 8% | 18% | 12% | 0% | 18% |
| COc1cc(Nc2nccc(N3CCC(NC(=O)C(C)c4ccc(Cl)cc4)C3)n2)cc(OC)c1OC (centres unmarked) [GSK1379757] | 6% | 0% | 0% | 2% | 0% | 1% | 8% | 1% | 22% | 7% | 0% | 0% | 28% | 0% | 0% | 17% | 0% | 1% | 0% | 0% |
| Cc1ccccc1COc1cc(-n2cnc3cc(Cl)ccc32)sc1C(N)=O [GW813349] | 0% | 0% | 0% | 0% | 0% | 61% | 0% | 0% | 13% | 0% | 46% | 82% | 9% | 33% | 0% | 0% | 1% | 32% | 5% | 11% |
| CC(C)(C)c1ccc(C(=O)Nc2cn3cc(-c4ccccc4)ccc3n2)cc1 | 0% | 0% | 0% | 92.6% | 0% | 0% | 8% | 10% | 0% | 15% | 0% | 0% | 0% | 0% | 0% | 11% | 22% | 0% | 0% | 2% |
| CN1C(=O)C(Nc2ccccc2)=C(c2ccccc2)C1=O [SB-300079] | 0% | 0% | 17% | 0% | 0% | 0% | 0% | 0% | 0% | 13% | 0% | 0% | 0% | 0% | 0% | 0% | 0% | 0% | 21% | 0% |
